# BRCA1 expr act: activators of BRCA1 expression | Potency, µM (doses to about 46.1 µM), inactives show top-dose activation, most hits filed as activators | 380,000 compounds, 1.1% hits | MCF7-BRCA1-FFLuc reporter, luminescence, 48 h; response scale: scaled: vehicle 0%, 10 µM genistein 100%; also: nearly all actives have a fitted effect of over 80% in size
#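 48 h compound treatment of MCF7-BRCA1-FFLuc cells (phenol-red free MEM, 37 °C), then 15 min with luciferase substrate and luminescence imaging.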
# Mito fusion act: inhibitors of mitochondrial division or activators of mitochondrial fusion. S. cerevisiae fusion-defective mutant growth rescue, CellTiterGlo 48 h. Potency, µM (top dose mostly 46.1 µM), for the others: at the highest dose growth rescue (activation), actives largely listed as activators. 320,000 compounds, 0.23% hits; also: % of control where 0% means no effect; nearly all actives have a fitted effect of over 45% in size
#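 S. cerevisiae fusion-defective temperature-sensitive mutants (e.g. fzo1-1, mgm1-5) grown 48 h at 37C in YPEG (ethanol/glycerol non-fermentable) medium with 23 nl compound per well; growth rescue read as CellTiterGlo luminescence.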
# ERG Ets-DNA blk: ERG Ets/DNA interaction inhibition; Potency, µM (doses to about 76.9 µM), for the others: top-dose FP activity, negative = inhibition, usual class: inhibitors; AID 624246; P11308; 370,000 compounds, 0.028% hits; fluorescence polarization, His-ERG Ets domain / labelled DNA; active = well fitted inhibition curve with a large enough effect in the polarisation, with a control signal flat; inconclusive = small, poorly fitted or top-dose-only effect, or effect the other way, or a change in a side signal; inactive = no such curve, though single readings can be large or run the other way; the % refers to the polarisation;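 also: polarization taken with two DNA probes labelled with fluorescein and Texas red; % of control where 0% means no effect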
#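 His-tagged ERG Ets domain (1 uM in the protein solution; 300mM KCl, 50mM Tris-HCl, 1mM EDTA, 1mM DTT, pH 7.5) received compound, then a probe mix of 5 nM fluorescein-DNA and 100nM Texas-615-DNA. Fluorescence polarization was read for both dyes.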
# B2AR arrestin: recruits beta-arrestin to the human beta2-adrenergic receptor; P07550; beta-arrestin recruitment to beta2AR, cell-based reporter; Potency, µM (series often up to 46.1 µM), without a hit: at the top dose activation, usual class: activators; 330,000 compounds, 0.02% hits; AID 492947;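 also: 0% = DMSO controls and full agonism = EC100 isoproterenol or metaproterenol; nearly all actives have a fitted effect of over 65% in size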
# Target sequence (P07550 whole entry, looked up): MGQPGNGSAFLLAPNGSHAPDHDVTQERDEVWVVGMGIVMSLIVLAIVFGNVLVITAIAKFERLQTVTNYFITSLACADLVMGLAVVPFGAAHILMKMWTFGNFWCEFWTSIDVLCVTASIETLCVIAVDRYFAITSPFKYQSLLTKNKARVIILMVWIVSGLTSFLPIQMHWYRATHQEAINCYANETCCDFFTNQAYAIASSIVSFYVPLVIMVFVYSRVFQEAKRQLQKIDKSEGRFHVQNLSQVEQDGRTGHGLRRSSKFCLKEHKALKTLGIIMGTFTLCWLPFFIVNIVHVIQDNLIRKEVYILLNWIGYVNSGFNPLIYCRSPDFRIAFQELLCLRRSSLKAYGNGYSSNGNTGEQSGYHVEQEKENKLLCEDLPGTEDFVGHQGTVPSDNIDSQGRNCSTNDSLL
# * hit, by the source's call; ? = inconclusive; . = no result given. Rows were chosen to be rich in hits. Some 1.2% of all compounds tested hit in one or more screens of this group. Unless noted, calls follow the shape of the dose curve; as a rule, active = well fitted curve in the direction sought with a large enough effect; inconclusive = small, poorly fitted or top-dose-only effect, or another doubt; inactive = no such curve, though single readings can be large; an effect the other way counts as inactive or inconclusive. Potency is read from the fitted curve at half-maximal effect.
SMILES,BRCA1 expr act,Mito fusion act,ERG Ets-DNA blk,B2AR arrestin
Cc1ccccc1OCC(=O)O/N=C(\N)Cc1cccs1,37.7%,2.0%,.,-0.3%
CCn1c2ccccc2c2cc(NC(=O)N3CCOCC3)ccc21,11.2µM*,0.5%,-8.9%,0.2%
CCCc1nc2c3ccccc3ccn2c1Cc1ccccc1,11.2µM*,.,.,.
CC1CCN(S(=O)(=O)c2cccc(C(=O)NCc3cccs3)c2)CC1,0.0%,12.4%,7.5%,-0.1%
Cc1cccc(NC(=O)C2CCN(S(=O)(=O)c3c(C)c(C)cc(C)c3C)CC2)n1,-87.1%,20µM*,-10.9%,-4.1%
COc1ccc(NC(=O)c2coc(C)c2)cc1,5.62µM*,3.5%,10.8%,-1.6%
Cc1cc(NC(=O)COC(=O)[C@@H](NS(=O)(=O)c2ccccc2)C(C)C)no1,-10.4%,3.0%,-0.9%,-0.2%
COC(=O)c1nn(-c2ccc(OC)cc2)c(=O)cc1Oc1ccccc1,-12.2%,-2.6%,-9.7%,-0.2%
O=C(Nc1ccccc1)c1ccc(-c2ccccc2C(F)(F)F)o1,4.9%,?,8.3%,-0.2%
Cc1ccc(NC(=O)CC(=O)c2ccccc2)cc1C,6.31µM*,-8.4%,-0.5%,-0.6%
O=C1c2ccccc2NC(c2ccc(Br)o2)N1O (stereo not drawn),11.2µM*,6.4%,.,0.1%
NC(=S)N/N=C/c1ccccc1OC(=O)c1cc2ccccc2oc1=O,11.8%,-12.4%,-9.1%,12.6µM*
CC(C)CC(=O)Nc1ccc2oc(-c3cccnc3)nc2c1,?,1.6%,.,-1.6%
Cc1cccc(N2CCN(C(=O)CCCn3ncn4c(cc5occc54)c3=O)CC2)c1C,-1.8%,.,-1.5%,.
Clc1ccc2c(ccc[n+]2CCC2CCCCC2)c1,-48.7%,.,.,.
CC(/C=C/c1ccccc1)=N/O,42.5%,-3.4%,-3.1%,-0.6%
O=C(Nc1ccc2c(c1)OCCO2)c1c(F)cccc1F,2.51µM*,5.9%,3.8%,-0.1%
O=C1CC2C(CCC23OCCO3)c2ccc3ccccc3c21 (stereo not drawn),10µM*,.,.,.
CCc1cc(C(=O)NCc2ccccc2)no1,.,.,0.2%,.
CCc1ccc(-c2ccc(SCC(=O)NCC3CCCO3)nn2)cc1 (stereo not drawn),2.51µM*,-0.6%,-6.3%,0.5%
Cc1nc(-c2ccccc2)nn1-c1ccc([N+](=O)[O-])cc1,5.01µM*,.,7.1%,.
O=C(Nc1ccccc1)c1ccn[nH]1,7.08µM*,7.5%,1.4%,-0.3%
O=C(c1ccco1)N1CCN(C(=O)c2ccc(-c3ccccc3Cl)o2)CC1,8.91µM*,23.5%,?,0.1%
O=C(COc1ccccc1C(=O)Nc1ccccc1F)Nc1ccc(Br)cc1,-21.4%,.,.,.
CC(=O)c1sc(NC(=O)c2ccccc2F)nc1-c1ccccc1,2µM*,-0.5%,22.9%,0.2%
SMILES,BRCA1 expr act,Mito fusion act,ERG Ets-DNA blk,B2AR arrestin
COc1ccc(NC(=O)c2coc3ccccc23)cc1OC,10µM*,1.1%,-4.3%,-0.2%
O=C1c2ccccc2S(=O)(=O)N1CC1CC(c2ccc(Cl)cc2)=NO1 (stereo not drawn),3.16µM*,15.8µM*,1.2%,-1.4%
CCCc1noc(-c2ccc(N3CCCCC3)c([N+](=O)[O-])c2)n1,7.08µM*,.,-3.3%,.
O=c1cc(-c2ccsc2)oc2ccc(-c3ccc4cc[nH]c4c3)cc12,5.62µM*,.,-1.1%,-0.3%
Cc1ccc(C)c(N2CCN(c3c(CN4CCCC4)c(=O)oc4ccccc34)CC2)c1,.,.,-2.3%,.
COc1ccc(N2CSC3=C(C#N)C(c4cc(OC)c(OC)cc4OC)CC(=O)N3C2)c(OC)c1 (stereo not drawn),-25.4%,7.1%,3.4%,0.0%
CCCc1ccc2oc(C(=O)N3CCCC3)c(C)c2c1,?,-3.3%,9.5%,-0.6%
N#Cc1ccccc1NC(=O)c1cc(=O)c2ccccc2o1,8.91µM*,-0.6%,-15.7%,-0.6%
Cc1cc2oc(C(=O)Nc3ccc(S(=O)(=O)N4CCCCCC4)cc3)cc(=O)c2cc1C,.,.,-1.2%,.
CCN1c2ccccc2-c2nc(SCC(=O)NCc3ccc(C)cc3)ncc2S1(=O)=O,.,.,-0.2%,.
O=C(CSc1ncc(CO)n1Cc1ccccc1)Nc1ccc(C(F)(F)F)cc1,-34.5%,.,0.3%,.
Cc1ccc(CNC(=O)CSc2nc3ccccc3nc2Cc2ccc(C)cc2)cc1,13.3%,.,-3.8%,.
Cc1ccccc1CNC(=O)Cc1cccs1,12.6µM*,-1.4%,-5.9%,-0.3%
O=C(CN1N=C(C(F)(F)F)CC1(O)c1ccc([N+](=O)[O-])cc1)c1ccccc1 (stereo not drawn),-0.6%,15.8µM*,3.5%,-0.1%
CSc1nc2sc3c(c2c(=O)n1-c1ccc(C)cc1)CCCC3,.,.,-0.5%,.
Cc1sc(NC(=O)C2CCCCC2)c(C#N)c1-c1ccccc1,7.08µM*,3.7%,-4.3%,-0.8%
CCCCOc1ccc(CNC(=O)Cc2ccc(NC(=O)N3CCCCc4ccccc43)cc2)cc1,-21.1%,.,0.9%,.
O=C(Nc1ccc2c(c1)OCO2)c1ccc2c(c1)OCO2,-5.1%,5.2%,0.9%,-1.7%
COc1ccc(-c2coc3cc(O)ccc3c2=O)cc1O,12.6µM*,-0.9%,-5.5%,-1.1%
CC(C)(C)Nc1nc2cc([N+](=O)[O-])ccc2o1,21.7%,-4.3%,21.4%,-0.1%
Cc1ccc2cc3cc(C(=O)NC4CC4)oc3nc2c1,58.7%,9.7%,-1.8%,-1.5%
COc1ccc(-c2coc3cc(OC4OC(CO)C(O)C(O)C4O)ccc3c2=O)cc1 (stereo not drawn),?,4.9%,-4.8%,-0.4%
COc1cccc(NC(=O)c2ccccc2)c1,8.91µM*,-9.4%,2.5%,-0.1%
Cc1csc(NC(=O)Cc2ccc(Cl)cc2)n1,?,.,-2.7%,.
Nn1c(SCc2ccccc2)nc2c(cnn2-c2ccccc2)c1=O,3.16µM*,-1.9%,7.2%,-0.5%
SMILES,BRCA1 expr act,Mito fusion act,ERG Ets-DNA blk,B2AR arrestin
N/C(=N\OC(=O)c1cccc(F)c1)c1cccc([N+](=O)[O-])c1,12.6µM*,0.9%,6.6%,-0.3%
O=C(O)c1ccc(Nc2nc3c(s2)CCCC3)cc1,?,1.6%,14.7%,0.0%
CC(C)c1ccc2[nH]c3nc(SCC(=O)N4CCOCC4)nnc3c2c1,11.2µM*,-1.6%,-5.3%,-1.1%
COc1ccc(O)c(/C=N/NC(=S)Nc2cccc(S(=O)(=O)N(C)C)c2)c1,-96.2%,3.9%,.,0.9%
Clc1cccc(-n2ncc3c(NCCCN4CCOCC4)ncnc32)c1,.,.,-1.1%,.
COCCC1CCCCN1C(=O)c1ccc2nc(Cc3ccccc3F)oc2c1 (stereo not drawn),7.94µM*,0.3%,0.9%,0.5%
COc1ccc(C2=NOC(CN3C(=O)c4ccccc4S3(=O)=O)C2)cc1 (stereo not drawn),2.82µM*,6.7%,0.8%,0.7%
C=C(C)C1Cc2cc3ccc(=O)oc3cc2O1 (stereo not drawn),10µM*,3.9%,21.0%,-1.2%
O=Cc1ccc(O)c2ncccc12,-80.1%,18.0%,12.8%,6.31µM*
COc1cccc(-c2csc(NC(C)=O)n2)c1,12.6µM*,0.2%,-2.2%,-0.1%
O=C(c1ccc(-c2ccccc2Cl)o1)N1CCN(c2ccccc2O)CC1,-45.0%,17.8µM*,5.0%,-0.6%
COc1cc(/C=C/c2ccnc3ccccc23)cc(OC)c1OC,-50.0%,.,.,.
CN(C)c1oc(-c2ccc(COc3ccccc3)o2)nc1C#N,.,.,3.4%,.

# High-throughput results as filed in PubChem.
